Hit rate of the full screen: of about 69,000 compounds, about 8,600 (12%) showed an effect of 50% or more. This excerpt belongs to a sample that is enriched for strong results.
Test system: Plasmodium berghei
Assay: Screen against P. berghei liver stage (PbLuc), transformed with Luciferase, at 10uM
Type: functional, HepG2
Conditions: tested at 10 uM

SMILES | INHIBITION [%]
O=C(NCC1CC1)[C@H]1C[C@H]2CN(S(=O)(=O)Cc3ccccc3)C[C@@H]1O2 | 43.2
CC(=O)Nc1nc(C(=O)N2CCCC2Cn2cccn2)cs1 (stereo not given) | 37.3
CSCc1cc(F)ccc1CNCc1cccnc1 | 35.4
O=C(CSc1ccc2c(c1)OCCO2)NS(=O)(=O)c1cc(F)ccc1F | 27.6
COC(=O)c1ccoc1CN(C1CC1)C1CCS(=O)(=O)C1 (stereo not given) | 42.8
CN(Cc1cnn(C)c1)C(=O)Cc1ccc2c(c1)OCCO2 | -18.5
COc1c(CNC2CCCOc3ccc(F)cc32)c(C)nn1C (stereo not given) | -63.5
Cc1cccc(OCCNC(=O)CN2CCc3cncnc3C2)c1 | 22.3
Cn1ccc(C(=O)N2CCCC(Cc3cnc4ccccc4c3)C2)n1 (stereo not given) | -0.371
O=C(O)C1CCCN(C(=O)CCn2ccc3c(Br)cccc32)C1 (stereo not given) | 34.2
CO[C@H]1CCN(Cc2ccoc2)C[C@@H]1Cc1ccccc1 | 41.4
Cc1cc(N(C)C)nc(C2COCCN2Cc2cc(C)on2)n1 (stereo not given) | 44.8
Cc1noc(C)c1CN1CC[C@H]2[C@@H]1CCC(=O)N2CC1CCOCC1 | 6.67
COc1ccc(S(=O)(=O)N2CCOC(C)(C(N)=O)C2)cc1 (stereo not given) | -2.605
COCCN(Cc1cccs1)c1nc(CCN)nc2ccccc12 | -17.3
O=C1NCCN1C1CCN(Cc2nc(-c3ccoc3)no2)CC1 | 17
CCc1ccc(CN(C)C(=O)C2CC(=O)N(c3cccc(O)c3)C2)nc1 (stereo not given) | 32.1
CCN1CCN(C(=O)NCc2cccnc2-n2cccn2)CC1 | 33.8
CC1CCCN1Cc1cccc(C(=O)Nc2ccc3[nH]c(=O)oc3c2)c1 (stereo not given) | 74.7
CO[C@@H]1CCN(Cc2ccoc2)C[C@@H]1Cc1ccccc1 | 51.4
O=C1NC2(Cc3ccccc31)CN(CC1CCCC1)C2 | 45.8
COc1ccc(C(C)Nc2ncnc3c2NC(=O)CN3)cc1 (stereo not given) | 8.49
O=C(NC1CC1)c1nc(COc2ccc3c(c2)OCO3)no1 | 35.1
CCc1nc(C)cc(N2CCCC(C(=O)c3ccc(OC)cc3C)C2)n1 (stereo not given) | 83.9
c1cc(CNCc2ccnc(N3CCCC3)c2)c2c(c1)OCCO2 | 44.4
Cc1nc(COC[C@@H]2CCC[C@@]23CNCCO3)cs1 | 48.9
Cc1cc(NCc2cc3n(n2)CCCN(C(=O)C2CCC2)C3)ncn1 | -2.46

SMILES | INHIBITION [%]
CN1CCN(C(=O)c2ccc3c(c2)nc(N2CCOCC2)n3C)CC1=O | -18.9
CN(C)c1ccc(C(=O)NCc2ccc(N3CCOCC3)cc2)cn1 | 12
Cc1cc(C)n(CC2CCCN2CC(=O)Nc2cc(C(C)C)no2)n1 (stereo not given) | -6.44
COCCC(=O)Nc1cnn(COc2ccc(F)cc2Cl)c1 | 50.4
CCc1nc(C)c(C(=O)N2C[C@@H](C(=O)O)[C@H](C3CC3)C2)s1 | 63
COC(C)Cc1nc(-c2cnn3c(C)cc(C)nc23)no1 (stereo not given) | 31.2
O=C(NCCN1CCOCC1)c1scnc1Cl | 23.7
CCN(CC)S(=O)(=O)CC(=O)N1CCc2ccc(F)cc21 | 67.4
COCCc1nc(-c2cnn3c(C)cc(C)nc23)no1 | 34.6
CCc1cc(O)n2nc(C3CCN(C(=O)c4ccncc4)CC3)cc2n1 | 32.85
CC1CN(C)CCN1CC(=O)NCCOc1ccc(Cl)cc1 (stereo not given) | 35.95
c1cc(CN2CCCn3nnc(COCC4CC4)c3C2)ccn1 | 42.1
CCCS(=O)(=O)N1CCC(NC(=O)c2ccc(Cl)s2)CC1 | 21
COc1cc(N2CCC3(CCCN3Cc3cnn(C)c3)CC2)ncn1 | 13.7
Cc1ccnc(C2CCN(c3ccnc(C)n3)C2)n1 (stereo not given) | 10.9
CCn1cc(CN2CCCN(C(=O)c3cccc(C#N)c3)CC2)cn1 | -73.1
CN(CC(=O)N1CCCCC1c1nc(C(C)(C)C)cs1)C1CC1 (stereo not given) | -19.9
O=S1(=O)NC(c2ccnc(N3CCCCC3)n2)=Nc2ccccc21 | 25.8
Cc1nc(-c2ccccc2)sc1CSCCC(N)=O | 60.8
CC(CN1CCOCC1)OC(=O)c1ccccc1I (stereo not given) | 38.9
Cn1ccnc1CNC(=O)N(CCCO)C1CCc2ccccc21 (stereo not given) | 8.05
Cc1ccc(-c2ncc(C(=O)NCCS(N)(=O)=O)s2)c(C)c1 | -37.3
CCCn1nccc1-c1cnc(CC2CCN(C(C)=O)C2)cn1 (stereo not given) | 19.3
CN(C)c1cccc(C(=O)Nc2ccn(CCc3ccncc3)n2)c1 | 40.7
COCc1ccc(C(=O)N2CCOCC2c2ccc(C)o2)cc1 (stereo not given) | 1.2
O=C1CC(c2ccccc2)C2(CCN(C(=O)c3ccncc3F)CC2)N1 (stereo not given) | 32.2
Cc1nc(CO[C@H]2CN(C(=O)c3ccc[nH]3)[C@@H]3COC[C@H]23)cs1 | 13.1

SMILES | INHIBITION [%]
Cc1cnn(CC(C)NCc2ccc(OCc3nccn3C)cc2)c1 (stereo not given) | -34
CCN(CC1CN(CC2CCC2)CCO1)c1cccnn1 (stereo not given) | 62.8
CCn1ccnc1CN1CCCN(C(=O)c2cnc(C)cn2)CC1 | -4.16
Cc1cccc(C2CCCN(S(=O)(=O)c3cccnc3)C2)n1 (stereo not given) | 19.36
Cn1ccc(C(=O)N2CCN(c3cc(C#N)ccn3)CC2)cc1=O | 59.4
Cn1cnc2c(N3CCOCC3)nc(C3CCNCC3)cc21 | -76.7
Cc1cncc(C2CCCN(C(=O)c3cn(C)nc3C)C2)n1 (stereo not given) | 36.7
Cc1cc(CN[C@@H](C)C(N)=O)c(C)s1 | 16.3
CCS(=O)(=O)N1CCC2(CC1)CN(c1cccnc1)C(=O)CO2 | 45.7
O=C(NC1CC(F)(F)C1)[C@]12COC[C@H]1CN(Cc1cccnc1)C2 | 29.4
O=C(c1ccc(F)cc1)N1C[C@@H]2CCN(c3cccnc3)C[C@@H]2C1 | 43.9
c1cc(CN2C[C@@H]3OCCN(CCN4CCCC4)[C@@H]3C2)co1 | 15.7
CC[C@H]1CN(C(=O)CCn2c(C)cccc2=O)CC[C@@]1(C)O | -22.7
Clc1ccc(CNc2ccc(Cl)cn2)cc1 | -151
Nc1cnc(-c2ccc(F)cc2Cl)cn1 | 38.2
COCC(=O)NCc1cc(=O)n2c(n1)CN(Cc1ccccc1)CCC2 | 25.8
CNS(=O)(=O)CCNC(=O)[C@@]12CNC[C@@H]1CN(C1CCCC1)C2 | 28.7
CNC(=O)CN(C)c1nc(-c2ccc(C(N)=O)cc2)nc2c1CCNC2 | 10.3
O=S(=O)(Nc1cnc(N2CCCC2)nc1)c1ccc(OC(F)(F)F)cc1 | 40.1
CCc1n[nH]c(C2CN(C(=O)c3csnn3)CCO2)n1 (stereo not given) | 40.4
CC[C@@H](CO)NC(=O)c1coc(COc2ccc3sc(C)nc3c2)n1 | 41.5
Cc1nc(C)n(CC2CCCN2c2ncnc3sc(C)c(C)c23)n1 (stereo not given) | -11.6
Cc1cc2[nH]c(=O)oc2cc1S(=O)(=O)N1CCCC(N(C)C)CC1 (stereo not given) | 11.6
COc1ccccc1-c1nnc2n1N=C(N)C(C#N)S2 (stereo not given) | 34.3
CCN1C[C@H]2[C@@H](C1)N(C(=O)Cc1ccsc1)CC[C@H]2OC | -9.74
CN(Cc1cccs1)C(=O)CN1CCOC(Cn2cncn2)C1 (stereo not given) | 62.6
COCCN1C[C@H]2CCC[C@@H](CNc3ncccn3)[C@H]2C1 | 77.4

SMILES | INHIBITION [%]
CC(NC(=O)Nc1cccnc1N1CCCC1)c1ccncc1 (stereo not given) | 7.12
Cc1nc(C)c(C)c(NCCSCc2[nH]cnc2C)n1 | -8.47
CN(CCOc1ccc(C#N)cc1)CC1CCS(=O)(=O)C1 (stereo not given) | 22.6
Cc1ccc(CN(C(=O)NC2CCS(=O)(=O)C2)C2CC2)o1 (stereo not given) | 2.79
O=C1CC(c2ccc(F)cc2)Cc2[nH]c(=O)c(C(=O)O)cc21 (stereo not given) | -67.9
O=C(c1ccccc1F)N1CCCn2c(CN3CCCCC3)nnc2C1 | 18.3
Cc1oncc1C(=O)N1CC[C@H]2[C@H](C[C@@H](CN(C)C)N2CC2CC2)C1 | 33.5
CCN(CC)CC(=O)N1CCN(CCCc2ccncc2)CC1 | 66.5
Cn1cc(C2CC(=O)NC23CCN(Cc2cccc(F)c2)CC3)cn1 (stereo not given) | -1.36
Cc1cnc(NCc2cnn(C)c2)nc1-c1cnn(C)c1 | 61.2
Cc1ncsc1C(=O)Nc1ccccn1 | 25.2
CN(Cc1ccncc1)C(CO)c1cccc(F)c1 (stereo not given) | 68.5
Cc1cnn(C2CN(c3nc(-c4ccncc4)nc4c3CCC4)C2)c1 | 44.3
CCOn1c(SC(C)C)nc2ccccc2c1=O | 56.3
CCn1cc(S(=O)(=O)NC2(CN3CCOCC3)CCCCC2)c(C)n1 | -10.5
Cc1nccn1CCC1CCN(C(C)C)CC1 | 38.8
CS(=O)(=O)N[C@H]1CN(C(=O)c2cscn2)[C@@H]2CCCO[C@H]12 | 60.2
Cc1cc(NCc2ccco2)nc2[nH]nc(N)c12 | 61
O=C(c1ccc(Cn2cnnn2)cc1)N1CC[C@H](CO)[C@H](O)C1 | 22.5
Cc1ncsc1C(=O)NC1CCN(CCCC#N)CC1 | 33.7
Cc1nccn1C1CCCN(C(=O)c2ccc3c(c2)OCCCO3)C1 (stereo not given) | 47
CCCC(=O)n1ccn(S(=O)(=O)c2ccc(C)cc2)c1=O | 5.18
O=C(Nc1ccc(CC(=O)N2CCCC2)cc1)NC1CC1 | 36.2
CCN1CC(C(=O)NCCCc2nc(C)c(C)s2)CC1=O (stereo not given) | 45.8

Source: ChEMBL document CHEMBL4513216, “Probing the Open Global Health Chemical Diversity Library for Multistage-Active Starting Points for Next-Generation Antimalarials” (ACS Infect Dis, 2020)
